Source: PubChem BioAssay
Rows were chosen to be rich in hits. Some 7.5% of all compounds tested hit in one or more screens of this group.
SMN2 splice enh – increases expression of the SMN2 splice variant; Potency, µM (doses to about 46.1 µM), without a hit: top-dose activity change, positive = activation, hits mostly activators; HEK293 SMN2-luciferase splicing reporter, luminescence, 30-36 h; hit rate 2.8% among 210,000; also: % of control where 0% means no effect; nearly all actives have a fitted effect of over 55% in size
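HEK293 cells carry an SMN2 […]–luciferase reporter in which exon 7 inclusion puts luciferase in frame. Cells were plated 10-12 h before compound addition, then incubated 30-36 h at 37C. ONE-Glo luminescence was read; sodium butyrate at 4.5 mM final served as control.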
ELG1 genotoxic – genotoxicity induction in ELG1-luciferase HEK293T cells. HEK293T ELG1-luciferase reporter, luminescence, 16 h. Potency, µM (highest dose often 46 µM), for the others: at the top dose activity change, positive = activation, most hits filed as activators. hit rate 1.3% among 330,000; also: % of control where 0% means no effect; nearly all actives have a fitted effect of over 60% in size
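Reporter readout depends on ELG1 protein level, which increases with genetic stress. After 16 hr compound exposure at 37 °C, luciferase activity was quantified using ONE-Glo.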
NPC1 promoter act – activators of NPC1 promoter; Huh7 NPC1 promoter luciferase reporter, 24 h; Potency, µM (series often up to 9.22 µM), inactives show top-dose activation, hits mostly activators; hit rate 2.4% among 320,000; AID 485313; also: % of control where 0% means no effect; nearly all actives have a fitted effect of over 60% in size
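Luminescence read-out of NPC1 promoter-driven luciferase in stably transfected Huh7 cells; compounds delivered in DMSO and left 24 h at 37C, 5% CO2, qHTS titration format.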
FLuc modulator – firefly luciferase modulation, counter-screen for miR-21 project | AID 588342 | purified FLuc, Km substrates, luminescence inhibition | Potency, µM (doses to about 57.5 µM), for the others: top-dose activity change, negative = inhibition, hits mostly inhibitors | hit rate 6.9% among 360,000;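 also: plate controls were vehicle for no effect and reference inhibitor for full effect; nearly all actives have a fitted effect of over 55% in size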
Target sequence (P08659 whole entry, looked up): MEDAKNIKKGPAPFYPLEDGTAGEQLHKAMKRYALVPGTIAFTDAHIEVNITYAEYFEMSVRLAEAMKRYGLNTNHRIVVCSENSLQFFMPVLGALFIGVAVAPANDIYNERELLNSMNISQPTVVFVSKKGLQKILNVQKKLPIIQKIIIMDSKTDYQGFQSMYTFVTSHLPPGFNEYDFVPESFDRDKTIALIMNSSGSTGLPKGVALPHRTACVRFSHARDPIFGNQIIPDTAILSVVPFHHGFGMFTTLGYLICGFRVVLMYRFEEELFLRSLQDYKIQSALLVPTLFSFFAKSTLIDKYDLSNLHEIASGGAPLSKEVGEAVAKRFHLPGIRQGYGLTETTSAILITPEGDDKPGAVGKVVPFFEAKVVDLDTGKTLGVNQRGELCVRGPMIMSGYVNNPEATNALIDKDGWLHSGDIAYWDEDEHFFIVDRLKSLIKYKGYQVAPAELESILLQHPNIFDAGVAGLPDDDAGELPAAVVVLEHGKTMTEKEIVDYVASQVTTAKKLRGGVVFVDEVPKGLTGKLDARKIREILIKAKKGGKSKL
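Purified P. pyralis luciferase (10nM final) with 10uM D-luciferin and 10uM ATP (Km levels) in 50mM Tris acetate pH 7.5, 10mM Mg acetate, 0.01% Tween-20, 0.05% BSA; qHTS 6-point titration, ~60 µM downward; luminescence read.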
KinaseGlo FLuc – counter-screen: inhibitors of Kinase-Glo firefly luciferase. Q27757. Kinase-Glo luciferase, ATP luminescence, 8 min. Potency, µM (top dose mostly 38.3 µM), inactives show at the top dose activity change, negative = inhibition, hits mostly inhibitors. hit rate 0.28% among 200,000. AID 1379; also: % is scaled to controls: 0 for no effect and ±100 for the full control effect; nearly all actives have a fitted effect of over 60% in size
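Kinase-Glo luciferase light output from ATP and luciferin was measured with 10 uM ATP, within the enzyme's linear range. Buffer: 50 mM imidazole pH 7.2, 50 mM KCl, 7 mM MgCl2, 0.01% Tween 20, 0.05% BSA; luminescence read after 8 min at ambient temperature.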
Rab9 prom act – activates the Rab9 promoter | Huh7 Rab9 promoter-luciferase reporter, luminescence, 24 h | Potency, µM (titrated, usually from 9.22 µM), without a hit: top-dose activation, negative = inhibition, usual class: activators | hit rate 2.8% among 320,000; also: % of control where 0% means no effect; nearly all actives have a fitted effect of over 60% in size
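Steps: seed 1500 Huh7 Rab9-luc cells per well, rest 2 h at 37 °C; add compound in DMSO; incubate 24 h; add luciferase reagent, 10 min ambient; read luminescence.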
Starred values were filed as active, the others as inactive; ? = inconclusive; . = not tested or not shown; ! = not active in a repeat; [ ] = another dose, or the depositor's remark. Calls follow the shape of the dose curve; as a rule, active = well fitted curve in the direction sought with a large enough effect; inconclusive = small, poorly fitted or top-dose-only effect, or another doubt; inactive = no such curve, though single readings can be large; an effect the other way counts as inactive or inconclusive. Potency is read from the fitted curve at half-maximal effect.

SMILES	SMN2 splice enh	ELG1 genotoxic	NPC1 promoter act	FLuc modulator	KinaseGlo FLuc	Rab9 prom act
O=[N+]([O-])c1ncccc1OCc1ccc(Cl)c(Cl)c1	.	18µM*	?	24µM*	.	?
N#CCn1cnc2sc(-c3ccccc3)cc2c1=O	8%	12%	14%	-16%	1%	27%
O=C1CC(c2ccc(O[C@@H]3OC(CO)[C@@H](O)C(O)C3O)cc2)Oc2cc(O)ccc21 (stereo not given in full)	-6%	.	.	.	-1%	.
COC(=O)c1ccc(OCC(=O)c2cccc(OC)c2)cc1	5.6µM*	?	?	24µM*	-5%	?
CCN(CC(=O)Nc1ccc2c(c1)OCCO2)C(=O)/C=C/c1cccc(Br)c1	.	?	14%	15µM*	.	17%
CC(C)c1ccc(NC(=O)c2ccccc2NC(=O)C2CCCCC2C(=O)O)cc1 (stereo not given)	.	14%	25%	?	.	?
CN(c1ccccc1)S(=O)(=O)c1nnc(NC(=O)C2CCCCC2)s1	.	2%	-2%	0.67µM*!	.	3%
CCC(=O)Nc1ccc(-c2csc(C)n2)cc1	?	?	?	24µM*	11%	?
Cc1cc(/C=N/NC(=O)COc2cccc3cccnc23)c(C)n1-c1ccc(O)cc1	?	5%	20%	3.4µM*	-1%	30%
CCOc1cccc(C2c3c(oc4ccc(F)cc4c3=O)C(=O)N2c2cc(C)ccn2)c1 (stereo not given)	?	.	.	1%	.	.
COc1ccc(-c2csc(N3N=C(C)C(C)C3=O)n2)cc1 (stereo not given)	?	9%	?	8.5µM*	-4%	4.5µM*
O=C(CCl)Oc1ccc2occ(C(=O)c3cccs3)c2c1	-1%	12µM*	28%	24µM*	0%	?
O=S(=O)(Nc1cccc(-c2cn3c(n2)SCC3)c1)c1ccc(F)cc1F	.	-4%	-1%	-5%	.	5%
CCCOc1ncnc2c1[nH]c1ccccc12	-60%	0%	19%	17µM*	-4%	-4%
COc1ccc(Nc2cccc3ccccc23)cc1	.	9%	19%	27µM*	.	?
Cc1c(C)n(Cc2ccccc2)c2ccc(C(=O)N3CCN(c4ccccc4F)CC3)cc12	.	.	.	3%	.	.
c1ccc(-c2ccc(-c3nc(-c4cccnc4)no3)cc2)cc1	13µM*	2.3µM*	1.3µM*	1.3µM*	-10%	?
Cc1ccccc1NC(=O)/C=C/c1cccs1	13µM*	?	?	?	-23%	4.5µM*
COc1ccccc1NC(=O)COC(=O)C1=NN(c2ccccc2)C(=O)CC1	.	3%	.	.	.	.
Cc1nc2cccnc2n1C1CCN(S(=O)(=O)c2ccc(C(C)C)cc2)CC1	.	.	.	-20%	.	.
Cn1c(=NC(=O)CCl)sc2ccccc21	-80%	?	-46%	-14%	-3%	-51%
COc1cccc(Cn2cnc3c2c(=O)n(C)c(=O)n3C)c1	-1%	.	.	3%	.	.
Cn1c(-c2ccccc2)c(/C=N/NC(=O)c2cccnc2)c2ccccc21	?	-14%	21%	5.4µM*	0%	1%
Nc1ccccc1SCc1cn2ccccc2n1	11µM*	?	2.2µM*	6.7µM*	-8%	1.8µM*
O=C(CSc1ncccn1)NCc1ccccc1Cl	13µM*	18µM*	4µM*	27µM*	-3%	1.4µM*
O=C(Nc1nc2c(s1)CCCC2)c1ccc2ncsc2c1	0.5µM*	?	?	2.4µM*	-12%	?
COc1ccc(OC)c(S(=O)(=O)Nc2cccc(-c3ccc(N4CCCCC4)nn3)c2)c1	.	.	.	6µM*	.	.
C/C(=N\NC(=O)c1ccc(Cl)c(Cl)c1)c1ccccn1	.	?	17%	?	.	-28%
COc1cccc(CSc2nc3ccncc3[nH]2)c1	.	-18%	1.6µM*	13µM*	.	2.8µM*
